This is an account of results in PubChem BioAssay.

The test system of assay [1] is Human papillomavirus type 1a protein E7 (residues 44-93). The experiment in a line: HPV1a E7 fragment binders on microarrays, primary screen, biochemical, small-molecule microarray, residues 44-93, 635 nm fluorescence (AID 1108).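 Also: E7 fragment applied at 1 µg/mL in TBST for 1 h at 4 C; score combines spot fluorescence with its signal to noise ratio.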 Particulars: small-molecule microarray binding, fluorescence 635 nm; higher = more signal.
Assay [2] can be described thus: modulators of HCV replicon luciferase signal, primary screen, HCV replication inhibitor project, Huh7 cells, luciferase reporter (AID 1109).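 Also: huh7 hepatoma cells harbouring a luciferase neomycin HCV replicon reporter; luciferase luminescence as measure of HCV replicon replication; test concentration not given here.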 Conditions: 48 h, higher = more signal.
Assay [3] concerns the target Left-right determination factor 2 (Homo sapiens) (UniProt O00292). The experiment in a line: LEFTY2 binders on small-molecule microarrays, primary screen, biochemical, small-molecule microarray, 635 nm fluorescence scan (AID 1110). Particulars: LEFTY2 binding, higher = more signal.
Assay [4] has as its target Calmodulin-1 (Homo sapiens) (UniProt P0DP23). The experiment in a line: CALM1 binders on microarrays, EGTA buffer, profiling panel, biochemical, small-molecule microarray, Cy5-labelled CALM1 (AID 1111).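 Also: labelled calmodulin applied in Tris saline Tween buffer holding calcium plus EGTA and DTT.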 Particulars: Cy5-CALM1 binding fluorescence, higher = more signal.
Assay [5] has the same target. The experiment in a line: calcium-bound CALM1 binders on microarrays, profiling panel, artefact control for SMM control-protein annotation, biochemical, small-molecule microarray, Cy5-labelled CALM1, plus calcium (AID 1112).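 Also: score merges spot fluorescence with signal to noise from triplicate slides.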 Particulars: Cy5-CALM1 binding fluorescence, higher = more signal.
A short description of assay [6]: small-molecule microarray binders of probe aWnt5a, primary screen, biochemical, biotinylated probe, 635/667 nm fluorescence (AID 1113).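 Also: score merges 667 nm fluorescence intensity with signal-to-noise per printed feature.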 Particulars: higher = more signal.
Assay [7] in a line: small-molecule microarray binders of probe aShh, primary screen, biochemical, biotinylated probe, 635/667 nm fluorescence (AID 1114).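 Also: probe is biotin-labelled aShh protein from a stem cell growth factor screen; measures binding of labelled protein to compounds printed on the slide; score merges feature fluorescence at 667 nm with signal-to-noise.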 Conditions: higher = more signal.
Assay [8] in a line: small-molecule microarray binders of probe aNog, primary screen, biochemical, biotinylated probe, 635/667 nm fluorescence (AID 1115).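 Also: probe is biotinylated aNog protein used at 0.15 µg/mL for 1 h at 4 C; z-score combines 667 nm fluorescence of each spot with its signal to noise.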 Conditions: higher = more signal.
The target of assay [9] is Torsin-1A-interacting protein 1 (Homo sapiens) (UniProt Q5JTV8). The experiment in a line: LAP1 binders from COS7 cell lysate, primary screen, small-molecule microarray, 635/667 nm fluorescence (AID 1116). Particulars: COS7-hLAP1 lysate binding, 635 nm fluorescence, higher = more signal.
Torsin-1A-interacting protein 1 (Homo sapiens), sequence (Q5JTV8 whole entry, looked up): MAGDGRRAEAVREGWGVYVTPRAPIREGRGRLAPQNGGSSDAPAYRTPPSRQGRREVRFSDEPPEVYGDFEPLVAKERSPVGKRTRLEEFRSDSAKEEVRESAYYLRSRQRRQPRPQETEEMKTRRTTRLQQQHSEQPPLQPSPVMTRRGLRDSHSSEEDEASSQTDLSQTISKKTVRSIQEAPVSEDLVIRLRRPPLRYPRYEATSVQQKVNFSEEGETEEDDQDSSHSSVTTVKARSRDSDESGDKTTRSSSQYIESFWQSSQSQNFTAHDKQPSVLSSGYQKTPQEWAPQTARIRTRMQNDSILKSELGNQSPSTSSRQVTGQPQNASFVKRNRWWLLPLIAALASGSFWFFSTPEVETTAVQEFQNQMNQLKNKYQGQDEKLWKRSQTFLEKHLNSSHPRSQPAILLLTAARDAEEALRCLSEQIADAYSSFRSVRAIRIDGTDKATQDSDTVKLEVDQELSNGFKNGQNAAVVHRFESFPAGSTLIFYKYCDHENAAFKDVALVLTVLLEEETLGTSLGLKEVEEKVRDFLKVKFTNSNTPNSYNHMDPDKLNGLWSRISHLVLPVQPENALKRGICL
In assay [10] the target is Alpha-bungarotoxin (Bungarus multicinctus) (UniProt P60615). The experiment in a line: alpha-bungarotoxin binders on microarray, profiling panel, artefact control for SMM control protein annotation, biochemical, small-molecule microarray, Alexa647 label, 635/667 nm fluorescence (AID 1117). Conditions: alpha-BTX-A647 binding fluorescence, higher = more signal.
Alpha-bungarotoxin (Bungarus multicinctus), sequence (P60615 whole entry, looked up): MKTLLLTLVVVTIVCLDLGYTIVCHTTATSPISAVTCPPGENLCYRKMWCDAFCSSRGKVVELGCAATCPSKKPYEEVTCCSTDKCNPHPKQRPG
The next assay has as its target Albumin (Bos taurus) (UniProt P02769). The experiment in a line: bovine serum albumin binders on microarray, profiling panel, artefact control for SMM control protein annotation, biochemical, small-molecule microarray, Alexa647 label, 635/667 nm fluorescence (AID 1118).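 Also: score merges 667 nm emission intensity and signal-to-noise per printed compound spot.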 Conditions: BSA-A647 binding, fluorescence 635 nm, higher = more signal.
A short description of assay [11]: small-molecule microarray binders of probe aXIP, primary screen, biochemical, NeuroSMM set, 635/667 nm fluorescence (AID 1119).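 Also: probe is the protein aXip251-270 applied at 1 µg/mL to compound-printed slides; binding of probe to printed compounds measured as 667 nm fluorescence plus signal to noise.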 Particulars: higher = more signal, called active from +8 up or from −8 down.
Assay [12] in a line: small-molecule binders of probe aNOTCH3, primary screen, biochemical, small-molecule microarray, 635/667 nm fluorescence (AID 1120).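 Also: probe is a biotin-tagged antibody raised against NOTCH3 rather than NOTCH3 protein; score merges spot fluorescence near 667 nm with spot signal to noise.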 Conditions: higher = more signal.
Assay [13] can be described thus: small-molecule binders of probe aNOTCH2, primary screen, biochemical, small-molecule microarray, 635/667 nm fluorescence (AID 1121).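 Also: score merges feature fluorescence read at 667 nm with its signal to noise.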 Particulars: higher = more signal.
Assay [14] deals with Carbonic anhydrase 2 (Homo sapiens) (UniProt P00918). The experiment in a line: CAII small-molecule binders, profiling panel, biochemical, small-molecule microarray, Alexa647-labelled CAII (AID 1122). Conditions: CAII-A647 binding fluorescence, higher = more signal.
Assay [15] is described as follows: COS7 lysate on small-molecule microarray, probe aHis, 635 nm (AID 1123).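 Also: z-score combines 667nm fluorescence intensity with signal-to-noise per printed compound spot.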 Conditions: COS7 cell lysate, fluorescence, higher = more signal.
A short description of assay [16]: compound binding in COS7 lysate, probe aLAP1, primary screen, cell lysate, small-molecule microarray (AID 1124).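 Also: lysate comes from COS7 cells expressing LAP1 and is applied at 0.3 µg/mL; score merges spot fluorescence near 667 nm with signal-to-noise over triplicate slides.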 Particulars: probe aLAP1, fluorescence, higher = more signal.
A further assay has as its system Sam68 (KHDRBS1). The experiment in a line: Sam68 small-molecule binders, primary screen, biochemical, small-molecule microarray, 635 nm fluorescence (AID 1125).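 Also: score merges 667 nm channel intensity with signal to noise over triplicate slides.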 Conditions: small-molecule microarray binding, higher = more signal.
Assay [17] relates to Chordin-like protein 2 (CHRDL2). The experiment in a line: CHRDL2 small-molecule binders, primary screen, biochemical, small-molecule microarray, 635 nm fluorescence (AID 1126).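 Also: printed compound slides probed with Chrdl2 protein at 4 µg/mL for 1 h at 4 C; score merges 667 nm emission intensity with signal to noise over three replicate slides.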 Conditions: small-molecule microarray binding, fluorescence 635 nm; higher = more signal.
Assay [18] concerns the target Concanavalin-A (Canavalia ensiformis) (UniProt P02866). The experiment in a line: ConA small-molecule binders, primary screen, artefact control for SMM control protein annotation, biochemical, small-molecule microarray, Alexa647 label, 635 nm (AID 1127).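 Also: z combines 667 nm emission intensity with signal-to-noise across three replicate slides.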 Conditions: ConA-A647 binding fluorescence, higher = more signal.

Structures are written as SMILES. The source made the active and inactive calls.

Albumin (Bos taurus), sequence (P02769 whole entry, looked up): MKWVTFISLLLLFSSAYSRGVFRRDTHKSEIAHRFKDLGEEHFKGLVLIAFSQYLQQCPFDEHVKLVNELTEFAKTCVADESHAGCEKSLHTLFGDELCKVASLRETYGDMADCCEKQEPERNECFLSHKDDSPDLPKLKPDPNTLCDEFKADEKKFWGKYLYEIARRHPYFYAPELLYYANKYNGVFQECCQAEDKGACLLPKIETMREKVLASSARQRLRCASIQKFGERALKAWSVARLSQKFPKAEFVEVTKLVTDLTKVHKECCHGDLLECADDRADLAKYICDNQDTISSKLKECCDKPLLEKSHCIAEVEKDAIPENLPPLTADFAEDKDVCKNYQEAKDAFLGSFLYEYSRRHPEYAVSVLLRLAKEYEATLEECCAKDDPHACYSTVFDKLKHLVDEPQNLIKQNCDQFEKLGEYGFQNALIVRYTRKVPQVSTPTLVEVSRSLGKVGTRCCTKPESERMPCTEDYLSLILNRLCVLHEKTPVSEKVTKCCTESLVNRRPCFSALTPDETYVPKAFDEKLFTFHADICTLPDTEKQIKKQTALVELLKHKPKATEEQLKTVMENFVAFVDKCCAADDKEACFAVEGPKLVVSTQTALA
Concanavalin-A (Canavalia ensiformis), sequence (P02866 whole entry, looked up): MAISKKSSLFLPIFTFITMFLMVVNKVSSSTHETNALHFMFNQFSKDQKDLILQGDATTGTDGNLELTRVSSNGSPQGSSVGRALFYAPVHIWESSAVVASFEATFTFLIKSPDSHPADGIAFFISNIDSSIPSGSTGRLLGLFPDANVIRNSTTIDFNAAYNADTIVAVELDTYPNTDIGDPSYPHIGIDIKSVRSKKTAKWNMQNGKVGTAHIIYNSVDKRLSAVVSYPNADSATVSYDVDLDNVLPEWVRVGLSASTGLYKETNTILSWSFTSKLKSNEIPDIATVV
Left-right determination factor 2 (Homo sapiens), sequence (O00292 whole entry, looked up): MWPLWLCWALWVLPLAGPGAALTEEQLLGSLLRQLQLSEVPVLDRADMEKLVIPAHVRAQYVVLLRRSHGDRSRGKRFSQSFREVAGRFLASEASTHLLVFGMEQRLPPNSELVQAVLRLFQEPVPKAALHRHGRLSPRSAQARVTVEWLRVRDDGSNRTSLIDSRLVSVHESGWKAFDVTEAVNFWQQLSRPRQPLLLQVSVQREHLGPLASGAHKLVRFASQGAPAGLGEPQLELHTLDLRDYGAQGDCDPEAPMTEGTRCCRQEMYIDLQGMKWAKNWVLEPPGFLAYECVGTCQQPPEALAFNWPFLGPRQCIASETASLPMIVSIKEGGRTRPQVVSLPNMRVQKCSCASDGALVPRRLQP

On to `O=C1O[C@@H](c2ccccc2)[C@@H](c2ccccc2)N2[C@@H](c3ccc(O)cc3)[C@]3(C(=O)Nc4ccc(C#CCCO)cc43)[C@@H](C(=O)N3CCCCCCC3)[C@H]12`, for which the composite z-score is 0.777 in assay [1]; 0.51 in [3]; 2.37 in [4]; 1.05 in assay [5]; 0.861 in [6]; -0.116 in assay [7]. The composite z-score in assay [8] is 2.68; in assay [9], 3.66; in [10], 2.14; with Albumin (Bos taurus) it was -0.126; in assay [12] it was 1.3; in assay [13] it was 0.612. Further, the composite z-score in [14] is 0.766; in assay [15], 3.26; in [16], 0.991; with Sam68 (KHDRBS1), 1.16; in [17] it was 1.43; in assay [18] it was 0.884. Further, the z-score in assay [2] was -1.18. In assay [11], the composite Z-score is 5.37 (inactive).
As for `C#C[C@H](O[Si](C#CCCCCCC)(C(C)C)C(C)C)c1ccccc1`, the composite z-score in [1] was 0.228; in [3] it was -0.234; in assay [4], -0.302; in assay [5] it was -0.351; in [6], -0.131; in assay [7], -0.341. Moreover, the composite z-score in assay [8] was 0.167; in assay [9], -0.0173; in assay [10], 0.0612; with Albumin (Bos taurus) it was -0.22; in [12], -0.22; in [13] it was -0.155. Moreover, the composite z-score is 0.342 in assay [14]; 0.43 in [15]; -0.281 in assay [16]; 0.524 with Sam68 (KHDRBS1); -0.0786 in assay [17]; -0.0042 in assay [18]. In addition, in [2], the z-score amounted to 0.242. In addition, in [11], the composite Z-score was 0.364 (inactive).
Take `[N-]=[N+]=Nc1ccccc1[C@@H]1OC(c2ccc(OCCCO)cc2)=N[C@]1(CCS(=O)(=O)c1ccccc1)C(=O)N1CCCCC1`: the composite z-score was 1.22 in assay [1]; -0.175 in assay [3]; 2.16 in [4]; 1.26 in assay [5]; 0.129 in assay [6]; 0.408 in assay [7]. Also, the composite z-score in [8] worked out at 0.755; in assay [9], 1.79; in [10], 3.01; with Albumin (Bos taurus), 1.03; in assay [12] it was 0.144; in assay [13], 0.139. The composite z-score in assay [14] was 0.625; in [15] it was 1.93; in assay [16], 0.686; in the assay with Sam68 (KHDRBS1), 1.29; in [17], -0.74; in assay [18] it was 1.2. This compound came in with a z-score in [2] of 0.0018. Also, the composite Z-score in [11] was -0.0281 (inactive).
As for `CN(C)CCCCNC(=O)[C@@H]1C[C@@H]2C(=O)N[C@@H](CCCCN)C(=O)N2[C@@H]1c1cccc(OCCO)c1`, the composite z-score in assay [1] was 0.572; in assay [3] it was -1.55; in [4], -0.328; in assay [5], -0.547; in assay [6], -0.12; in assay [7], 0.0735. The composite z-score in assay [8] was 0.42; in assay [9], 0.482; in [10], -0.863; with Albumin (Bos taurus), -0.564; in assay [12] it was -0.0918; in assay [13] it was 0.0072. Moreover, the composite z-score in [14] was 0.42; in assay [15] it was 2.85; in [16] it was 0.429; in the assay on Sam68 (KHDRBS1), -0.266; in assay [17] it was -0.0061; in assay [18] it was 0.344. Also, the z-score in assay [2] was -0.289. Further, the composite Z-score in assay [11] is 0.703 (inactive).
As for `CN1C(=O)C2C=CC(C(O)C(C)(C)C)N(Nc3ccccc3)C2C1=O` (stereo not given), the composite z-score in assay [1] is -0.911; in assay [3], -0.428; in assay [4], -0.0143; in assay [5] it was -0.395; in assay [6], -0.0405; in [7] it was -0.24. For the same compound, the composite z-score in [8] is 0.779; in assay [9] it was -0.0378; in assay [10], 0.531; with Albumin (Bos taurus) it was 0.494; in assay [12], -0.217; in assay [13] it was -0.029. The composite z-score in assay [14] is 0.847; in assay [15], 2.78; in assay [16], -0.519; with Sam68 (KHDRBS1), -0.141; in assay [17] it was -0.156; in assay [18], -0.127. This compound also returned a z-score in [2] of 0.813. Besides, the composite Z-score in assay [11] was 0.914 (inactive).
